# Screening data: PubChem, National Center for Advancing Translational Sciences (NCATS)
# Rab9 promoter act: activators of Rab9 promoter; Potency, µM (doses to about 9.22 µM), hits mostly activators; AID 485297; 320,000 compounds, 2.8% hits; Huh7 Rab9 promoter-luciferase reporter, luminescence, 24 h; note: nearly all actives have a fitted effect of over 60% in size
#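 Cell-based reporter: Huh7 stable for Rab9 promoter-driven luciferase, plated in reduced-serum medium with 10% FBS at 1500 cells/well, compound-treated 24 h at 37 °C, luminescence read after 10 min reagent.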
# NPC1 promoter act: activates the NPC1 promoter; Huh7 NPC1 promoter luciferase reporter, 24 h; Potency, µM (series often up to 9.22 µM), usual class: activators; 320,000 compounds, 2.4% hits; AID 485313; note: nearly all actives have a fitted effect of over 60% in size
#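 Huh7 cells stably carrying NPC1 promoter–luciferase, plated in Opti-MEM with 10% FBS for 2 h, were exposed to compound in DMSO for 24 h at 37 °C; luciferase reagent was added for 10 min and luminescence read.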
# ELG1 genotoxic: induces genotoxicity in HEK293T cells with luciferase-tagged ELG1 | 330,000 compounds, 1.3% hits | HEK293T ELG1-luciferase reporter, luminescence, 16 h | Potency, µM (titrated, usually from 46 µM), actives largely listed as activators; note: nearly all actives have a fitted effect of over 60% in size
#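 Genotoxicity was scored as increased ELG1-luciferase reporter signal, measured by ONE-Glo luminescence (30 min, room temperature). Compound or vehicle exposure of the HEK293T reporter cells lasted 16 hr at 37°C.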
# ELG1 DNA repair: ELG1-dependent DNA repair inhibition. HEK293T ELG1-luciferase reporter, luminescence, 16 h; DNA damage induced by 5-fluorouridine. Potency, µM (series often up to 46.1 µM), usual class: inhibitors. 330,000 compounds, 2.3% hits; note: nearly all actives have a fitted effect of over 55% in size
#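 Step one: seed 2,000 cells per well. Step two: pin-transfer compound or DMSO alongside 5-fluorouridine. Step three: incubate 16 hr, 37 °C, 5% CO2. Step four: add ONE-Glo, wait 30 min, read luminescence.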
# FLuc counter: counter-screen for miR-21 project: firefly luciferase inhibitors or activators | P08659 | purified FLuc, Km substrates, luminescence inhibition | Potency, µM (series often up to 57.5 µM), most hits filed as inhibitors | 360,000 compounds, 6.9% hits | AID 588342; note: nearly all actives have a fitted effect of over 55% in size
# Target sequence (P08659 whole entry, looked up): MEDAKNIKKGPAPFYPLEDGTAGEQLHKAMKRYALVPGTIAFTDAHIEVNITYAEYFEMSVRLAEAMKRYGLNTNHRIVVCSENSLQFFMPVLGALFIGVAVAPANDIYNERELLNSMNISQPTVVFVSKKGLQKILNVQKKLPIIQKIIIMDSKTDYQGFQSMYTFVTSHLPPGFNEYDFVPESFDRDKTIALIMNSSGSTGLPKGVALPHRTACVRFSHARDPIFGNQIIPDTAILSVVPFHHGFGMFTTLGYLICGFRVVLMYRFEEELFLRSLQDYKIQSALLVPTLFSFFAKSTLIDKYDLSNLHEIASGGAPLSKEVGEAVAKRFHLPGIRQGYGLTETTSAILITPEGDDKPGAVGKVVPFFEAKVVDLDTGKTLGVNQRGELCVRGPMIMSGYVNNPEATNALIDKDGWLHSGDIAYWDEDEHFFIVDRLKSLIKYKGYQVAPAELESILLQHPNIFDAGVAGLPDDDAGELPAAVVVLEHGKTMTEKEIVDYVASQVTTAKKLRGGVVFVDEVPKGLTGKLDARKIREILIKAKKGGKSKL
#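 Purified P. pyralis luciferase, 10 nM final, with Km-level 10 uM D-luciferin and 10 uM ATP in 50 mM Tris acetate pH 7.5, 10 mM Mg acetate, 0.01% Tween-20, 0.05% BSA; 6-point qHTS titration about 60 µM downward; luminescence read.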
# SMN2 splice up: SMN2 splice variant enhancement; 210,000 compounds, 2.8% hits; HEK293 SMN2-luciferase splicing reporter, luminescence, 30-36 h; Potency, µM (highest dose often 46.1 µM), actives largely listed as activators; AID 1458; note: nearly all actives have a fitted effect of over 55% in size
#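 qHTS luciferase splicing reporter: luminescence rises when SMN2 exon 7 is included in transfected HEK293 cells. Compound exposure lasted 30-36 h at 37C, with 4.5 mM final sodium butyrate as control, followed by a ONE-Glo read.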
# Numbers stand for hits; i = inactive; ? = inconclusive; nt = not tested or not shown; [ ] = remark or other dose. Only some compounds are listed: those with a hit (about 9.2% of all), similar ones and a draw of the others. Calls come from the whole dose curve; as a rule, active = well fitted curve in the direction sought with a large enough effect; inconclusive = small, poorly fitted or top-dose-only effect, or another doubt; inactive = no such curve, though single readings can be large; an effect the other way counts as inactive or inconclusive.
SMILES,Rab9 promoter act,NPC1 promoter act,ELG1 genotoxic,ELG1 DNA repair,FLuc counter,SMN2 splice up
CC1CCN(C(=O)c2cccc(NC(=O)c3nsc4ccccc34)c2)CC1,nt,nt,nt,nt,3.4µM,nt
COc1ccc(C(=O)Nc2ccc(OCC(=O)N3CCOCC3)cc2)c(OC)c1OC,i,i,i,?,13.5µM,nt
CCOC(Cn1cc(C)c(=O)[nH]c1=O)OCC,i,i,i,i,i,i
O=c1/c(=C/c2ccccn2)sc2nc3ccccc3n12,?,?,0.82µM,?,0.135µM,12.6µM
O=C(Nc1ccccc1)Nc1ccccc1C(=O)NCC1CC1,i,i,i,i,15.1µM,nt
COc1ccc(C(=O)C(CCC(CNC(C)(C)C)C(=O)c2ccc(OC)cc2)CNC(C)(C)C)cc1 (stereo not drawn),i,i,i,8.2µM,i,i
Cc1cc(N/N=C/c2ccccc2O)nc(N2CCOCC2)n1,i,i,i,i,12µM,nt
CCOc1ccc(CCNC(=O)c2ccc(Nc3nc4ccccc4n4nnnc34)cc2)cc1OCC,nt,nt,nt,nt,i,i
NS(=O)(=O)c1ccc(NC(=O)CSc2nnc(NC3CC3)s2)cc1,i,i,i,?,i,nt
COc1cccc(NC(=O)Cn2c(=O)n(-c3ccccc3)c(=O)c3ccc(C(=O)NCc4ccc5c(c4)OCO5)cc32)c1,nt,nt,nt,nt,i,i
COc1ccc(NC(=O)c2c(C)nn(-c3ccccc3)c2Cl)cc1,i,i,i,?,?,nt
Cc1ccc(NC(=O)/C(Cl)=C\c2ccccc2)cc1,i,i,i,i,i,i
Cc1cc(C)cc(N(CC(=O)NC(C)C)C(=O)CCC(=O)Nc2ccccn2)c1,i,i,i,i,i,nt
CCOc1cccc(/C=C/C(=O)O)c1,i,i,i,?,i,i
Cc1c(NC(=O)CSc2nc3ccccc3n2C)c(=O)n(-c2ccccc2)n1C,i,i,i,?,i,i
C(=C\c1nc(N2CCCCCC2)c2ccccc2n1)/c1ccccc1,i,i,i,i,8.49µM,nt
O=C(Nc1cccc2ccccc12)N1CCOCC1,i,i,i,i,i,i
Cc1cc(Cl)cc2c1NC(=O)[C@]21[C@@H]2C(=O)N(Cc3ccccc3)C(=O)[C@@H]2[C@@H]2CCCN21,i,i,i,?,i,i
CCS(=O)(=O)C1=NSC2=NC(=O)/C(=C\c3ccc(OC(=O)c4ccco4)c(OC)c3)C(=N)N21,i,i,i,i,21µM,nt
Cc1cccc(N2CCN(C(=O)c3ccc(CS(=O)(=O)c4ccccc4C)o3)CC2C)c1 (stereo not drawn),i,i,i,9.2µM,i,i
O=C(NCc1ccncc1)C(=O)Nc1nccs1,i,i,i,i,i,nt
O=C(Nc1ccc2c(c1)OCCO2)c1cc(F)c(F)cc1Cl,2.5µM,2.2µM,?,?,12µM,nt
C=CCN(C(=O)c1oc2c(Cl)cc(C)cc2c1C)C1CCS(=O)(=O)C1 (stereo not drawn),3.5µM,3.5µM,?,?,11µM,nt
CCOC(=O)c1c(C)[nH]c(C(=O)OCCOc2ccc(Cl)cc2)c1C,i,i,?,?,i,i
CC(C)[C@H](NC(=O)Nc1ccc(Oc2ccccc2)cc1)C(=O)O,i,i,i,i,24µM,i
SMILES,Rab9 promoter act,NPC1 promoter act,ELG1 genotoxic,ELG1 DNA repair,FLuc counter,SMN2 splice up
O=C(Nc1cccc(S(=O)(=O)NC2=NCCCCC2)c1)c1cc(-c2ccccc2Cl)nc2ccccc12,i,i,i,23.1µM,i,i
Cc1cc(Cl)ccc1OCC(=O)Nc1nc(-c2cccs2)cs1,i,i,i,i,23.9µM,i
Cc1sc2nc(SCC(=O)Nc3ccccc3F)[nH]c(=O)c2c1C,i,i,i,i,i,nt
Cc1ccc(NC2CCCN(C(=O)CCC3=NNC(=O)CC3)C2)cc1C (stereo not drawn),i,i,i,i,i,nt
Cc1ccccc1OCC(=O)Nc1cccc(S(=O)(=O)NC2=NCCCCC2)c1,i,i,i,i,16.9µM,nt
COc1ccc(-c2cc(C(=O)Nc3ccccc3O)c3ccccc3n2)cc1OC,i,i,i,23µM,?,i
COc1ccc(C2C3C=CCC(c4cccc(-c5ccc(C)cc5)c4)C3C(=O)N2Cc2ccccc2)cc1Cl (stereo not drawn),i,i,i,i,i,nt
COc1ccc(Cl)cc1-c1nc(-c2ccc(NC(=O)c3cccs3)cc2)no1,?,i,i,i,15µM,i
CCOC(=O)c1ccc(Nc2ncccc2[N+](=O)[O-])cc1,1µM,2.51µM,?,?,7.57µM,nt
O=C(Nc1ccc(S(=O)(=O)N2CCC(c3nc4ccccc4s3)CC2)cc1)c1ccccc1,nt,nt,nt,nt,i,nt
COc1ccc(-c2cc(CNS(=O)(=O)c3ccc(NC(C)=O)cc3)on2)cc1,i,i,i,i,i,nt
Cc1cccc2nc(COc3ccc4ccccc4c3Br)cn12,3.2µM,3.5µM,?,?,2.4µM,nt
Oc1c(C(c2ccc(Cl)cc2)N2CCCC2)sc2nc(-c3ccco3)nn12 (stereo not drawn),nt,nt,nt,nt,i,nt
Cc1ccc(-c2cc(-c3nnc(SCC(=O)N(C)CCC#N)n3N)c3ccccc3n2)cc1,i,i,i,i,11µM,i
COc1ccc2nc(Nc3ccccc3)sc2c1,1.58µM,3.55µM,i,?,1.51µM,11.2µM
Cc1cc(-c2ccc(Cl)cc2)n2nc(N)nc2n1,i,i,?,?,i[2.3 µM],nt
COCCn1c(C)cc(O)c(C(c2cccc(F)c2)N2CCN(c3ccccc3)CC2)c1=O (stereo not drawn),nt,nt,nt,nt,i,nt
O=C(C[n+]1cc(-c2ccc(F)cc2)n2c1CCC2)c1cccs1,2.5µM,3.2µM,?,?,2.4µM,nt
COc1ccc(CCn2c(N)c(C#N)c3nc4ccccc4nc32)cc1OC,i,i,i,23µM,i,i
N#C/C(=N/Nc1ccc(OC(F)(F)F)cc1)C(N)=S,i,i,i,?,10.7µM,nt
COc1ccc(-c2nnc(SCC(=O)N3CCOCC3)o2)cc1OC,i,i,i,i,i,i
Cc1cccc(NC(=O)c2sc3cccc(Cl)c3c2Cl)c1,nt,nt,nt,nt,?,i
O=C(Nc1ccc(NC(=O)c2ccccc2Cl)cc1)c1cccnc1,i,i,i,i,i,nt
Cc1ccc(C=Nc2cccnc2N)cc1,i,i,i,?,6.7µM,?
O=C(COC(=O)COc1ccc(Cl)cc1Cl)Nc1cccnc1Cl,i,i,i,i,i,i
CC(Sc1nccn1C)C(=O)Nc1ccc(Cl)cn1 (stereo not drawn),i,i,i,i,i,nt
COC(=O)c1ccc(C2c3c(oc4ccccc4c3=O)C(=O)N2c2nc(C)c(C(=O)OC)s2)cc1 (stereo not drawn),nt,nt,nt,nt,i,i
Cc1sc2ncnc(N/N=C/c3ccccc3O)c2c1C,i,i,?,?,21µM,i
CCc1ccc(NC(=O)COC(=O)c2ccc(Cl)c(S(=O)(=O)N3CCCCCC3)c2)cc1,i,i,i,i,i,i
COc1cc(OC)cc(-c2nc3ccccc3c(=O)n2OC(=O)c2ccc(C)c(C)c2)c1,i,i,i,10µM,i,i[1.84 µM]
